Most compounds without a hit are left out; they make up all but 7.5% or so of the library.
VACV mCherry inh: vaccinia inhibition (mCherry reporter); Vaccinia virus mCherry reporter infection, fluorescence; Potency, µM (titrated, usually from 36.5 µM), hits mostly inhibitors; 0.63% of 310,000 active; calls by dose curve; tested in A549 cells; further: nearly all actives have a fitted effect of over 35% in size
FMDV inh: foot and mouth disease virus antiviral activity. FMDV antiviral cell-based qHTS. Potency, µM (highest dose often 57.9 µM), usual class: inhibitors. 1.2% of 410,000 active; calls by dose curve; tested in HEK293T cells; further: read-out not given here; nearly all actives have a fitted effect of over 45% in size
Giardia FBPA inh: blocks Giardia fructose-bisphosphate aldolase activity. Potency, µM (highest dose often 59.6 µM), usual class: inhibitors. purified Giardia FBPA. 0.71% of 290,000 active. AID 2451; further: nearly all actives have a fitted effect of over 55% in size
Target sequence (A8B2U2 whole entry, looked up): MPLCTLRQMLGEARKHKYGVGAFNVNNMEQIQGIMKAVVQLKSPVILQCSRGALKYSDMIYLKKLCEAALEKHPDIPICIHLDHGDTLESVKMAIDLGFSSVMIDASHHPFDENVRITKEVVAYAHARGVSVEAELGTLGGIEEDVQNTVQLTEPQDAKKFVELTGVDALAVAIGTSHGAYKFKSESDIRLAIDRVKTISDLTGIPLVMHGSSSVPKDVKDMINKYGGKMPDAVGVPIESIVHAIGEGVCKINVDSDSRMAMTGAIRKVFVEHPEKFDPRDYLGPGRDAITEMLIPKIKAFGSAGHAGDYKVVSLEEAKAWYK
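Giardia FBPA (40 nM reagent) was preincubated 10 min at RT with compound (up to 57.5 uM final), then substrate plus GAPDH/TPI/NAD/arsenate coupling system with diaphorase/resazurin was added; resorufin fluorescence (525/598 nm) was read after 20 min.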
VACV Venus inh: inhibitors of vaccinia virus (Venus reporter); Vaccinia virus Venus reporter expression, fluorescence; Potency, µM (series often up to 36.5 µM), usual class: inhibitors; 0.46% of 330,000 active; AID 720580; calls by dose curve; tested in A549 cells; further: nearly all actives have a fitted effect of over 30% in size
HCMV antiviral: blocks human cytomegalovirus replication. HFF cells, HCMV-luciferase reporter, 72 h; stronger effect = lower value. activity change, negative = inhibition, % at 57.5 µM. 4.5% of 410,000 active; in the data active means activity change below about -60%; inconclusive means no clear call, values can overlap the other calls; inactive means above about -39%
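Two compound doses tested in HFFs infected with HCMV-luciferase, MOI 1 PFU/cell, 72 h at 37C. Lysate luminescence read with OneGlo; data normalized against buffer-only and 10uM Salinomycin inhibitor controls.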
HCV inh: inhibitors of hepatitis C virus infection; Huh7.5.1 HCVcc-Cre infection, luciferase reporter, 44 h; Potency, µM (highest dose often 41.8 µM), hits mostly inhibitors; 3.4% of 340,000 active
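Antiviral activity was scored by luciferase reporter output from cells infected with HCVcc-Cre (~0.5 moi) in presence of compound, 44 h infection period, cells seeded 1,000/well 4 h prior.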
Hits are given with their value; 0 = inactive; ? = inconclusive; - = no result given; [ ] = remark or other dose. Unless noted, the call rests on the fitted dose curve; in most records, active means well fitted curve in the direction sought with a large enough effect; inconclusive means small, poorly fitted or top-dose-only effect, or another doubt; inactive means no such curve, though single readings can be large; an effect the other way counts as inactive or inconclusive.

SMILES | VACV mCherry inh | FMDV inh | Giardia FBPA inh | VACV Venus inh | HCMV antiviral | HCV inh
CC(=O)c1cccc(S(=O)(=O)Nc2cccc(S(=O)(=O)NC3=NCCC3)c2)c1 | 0 | 0 | 0 | 0 | -84 | 0
CC(C)[C@@H](C(=O)N1CCCC1)N1C(=O)N2CCc3c([nH]c4ccccc34)[C@@]2(C)C1=O | 0 | ? | 0 | 0 | 0 | 0
CCOc1ccc(NC(=O)C2CCCN(c3c(CC)c(C)nc4ncnn34)C2)cc1 (centres undefined) | ? | ? | 0 | 0 | 0 | 12.6µM
CCOC(=O)c1c(Oc2ccc(C(=O)OC)cc2)nnc(-c2ccccc2)c1-c1ccccc1 | 0 | ? | - | 0 | 0 | -
CN1C(=O)[C@H]2[C@@H](c3ccc(C(F)(F)F)cc3)N[C@]3(CCCN(Cc4ccc(Br)cc4)C3=O)[C@H]2C1=O | 0 | 0 | - | ? | 0 | -
O=C(NNC(=O)c1ccc(NC(=O)c2ccccc2)cc1)Nc1ccccc1 | - | 0 | 0 | - | -62 | 0
Cc1ccc(C)c(N2CCN(CCCNC(=O)C3COc4ccccc4C3)CC2)c1 (centres undefined) | 0[7.34 µM] | 0 | - | 0[7.34 µM] | 0 | -
COc1ccc(-n2nnc(-c3nsc(NC(=O)c4cccc(C)c4)n3)c2C)cc1OC | 0 | ? | - | 0 | -100 | -
CCC1(C2CCN(Cc3cc4ccccc4o3)CC2)NC(=O)N(CC2COc3ccccc3O2)C1=O (centres undefined) | ? | 0 | - | 0 | - | -
Cc1nnc2c3ccccc3c(-c3ccccc3)nn12 | 0 | - | - | 0 | -66 | 0
Cc1ccc(C(C)(O)CS(=O)(=O)Cc2ccccc2Cl)cc1 (centres undefined) | - | 0 | 0 | - | 0 | 0
C=CCOc1cccc(CNc2ccc3[nH]c(=O)[nH]c3c2)c1 | ? | ? | 0 | 0 | 0 | 11.2µM
O=C(N[C@@H](Cc1ccccc1)C(=O)NC1CC1)c1ccc(Cl)cc1 | 0 | 0 | 0 | 0 | 0 | 0
Cc1cc(C(=O)Nc2ccccc2-c2nc(CNC(=O)c3cc4ccccc4cn3)c(C)o2)c(C)o1 | 0 | 0 | - | 0 | - | -
CC(C)[C@@H]1CN=C(N)N1C[C@@H]1CCCN1C[C@H](C)N1C[C@@H](Cc2ccccc2)N(CCc2ccc(Cl)c(Cl)c2)C1=N | 0 | 0 | - | 0 | - | 0.562µM
COc1ccc(NS(=O)(=O)c2cccc(NC(=O)NC3CCCCC3)c2)cc1 | 0 | 0 | 0 | ? | -60.0 | ?
CC(=O)Nc1nc(-c2ccc3c(c2)CCN3S(C)(=O)=O)cs1 | 0 | 0 | 0 | 0 | 0 | 0
CC(C(=O)Nc1ccc(F)cc1Cl)N(C)CCOc1ccccc1 (centres undefined) | 0 | 0 | 0 | 0 | -61 | 0
O=C(CSC1=Nc2ccccc2C2CC=NN12)Nc1ccc2c(c1)OCO2 (centres undefined) | 0 | 20µM | 0 | 0 | 0 | ?
Fc1ccccc1CNc1nc(-c2cccnc2)nc2ccccc12 | 0 | 0 | 0 | 0 | 0 | 35.5µM
Cc1ccc(Cn2ccsc2=NC(=O)COC(=O)c2ccc(NC(=O)CC#N)cc2)cc1 | 0 | 25µM | - | 0 | 0 | ?
Cc1ccc(C(=O)N/N=C/c2cc(C)n(-c3ccc(Br)cc3)c2C)cc1[N+](=O)[O-] | 0 | 0 | - | 0 | 0 | 20µM
Cc1ccc(C2=NNC(=Nc3ccc(F)cc3)SC2)cc1 | 0 | 0 | 0 | 0 | 0 | ?
Cn1c(=O)c2c(nc(Br)n2Cc2ccccc2Cl)n(C)c1=O | - | ? | 0 | 0 | 0 | ?
CC(/C=C/c1ccccc1)=N\NC(=O)c1cc(C)[nH]n1 | - | 0 | 0 | - | ? | 14µM
SMILES | VACV mCherry inh | FMDV inh | Giardia FBPA inh | VACV Venus inh | HCMV antiviral | HCV inh
CCOC(=O)C1CCN(C(=O)Cn2c(-c3cccs3)cc3cc(Cl)ccc32)CC1 | 0 | 0 | - | 0 | 0 | -
COc1cc(NC(=O)c2ccccc2F)ccc1NC(=O)c1ccccc1Cl | 0 | 0 | 0 | 0 | ? | ?
C[C@H]1CO1 | - | - | 0 | - | - | -
NS(=O)(=O)c1ccc(NC2=CC(=O)C(=O)c3ccccc32)cc1 | 0 | 25µM | 2.5µM | ? | 0 | 16µM
CCN(CC)CCn1c2c(c(SCC(=O)Nc3cc(C)on3)nc1=O)CCCC2 | 0 | 0 | - | 0 | 0 | 0
Cc1sc(NC(=O)CN2CCOCC2)nc1-c1ccc2c(c1)CCN2S(=O)(=O)c1ccccc1 | ? | - | 0 | ? | -95.8 | ?
N/C(=N\O)c1cn(Cc2ccccc2Cl)c2ccccc12 | 0 | ? | 0 | ? | -71 | 0
O=C(O)C(c1ccccc1)N1C(=O)/C(=C/c2cccs2)SC1=S (centres undefined) | 0 | 0 | 0 | 0 | ? | 0
CC(C)(C)OC(=O)NCc1ccc(CNC(=O)c2nc[nH]c2C(=O)NCc2ccc(CNC(=O)OC(C)(C)C)cc2)cc1 | ? | 13µM | - | ? | ? | ?
Cc1cc(C(=O)COc2cccnc2[N+](=O)[O-])c(C)n1Cc1ccco1 | 0 | 0 | ? | 0 | 0 | ?
